# Experimental data published in ChEMBL document CHEMBL4513216, “Probing the Open Global Health Chemical Diversity Library for Multistage-Active Starting Points for Next-Generation Antimalarials” (ACS Infect Dis, 2020).
# The campaign covered roughly 69,000 compounds. About 8,600 (12%) showed an effect of 50% or more. Shown is part of a subset that was picked to be rich in strong results.
# Test system: Plasmodium berghei
# Assay: Screen against P. berghei liver stage (PbLuc), transformed with Luciferase, at 10uM
# Type: functional, HepG2
# Conditions: tested at 10 uM
row,SMILES,INHIBITION [%]
1,CC(CN1CCCCCC1)NCc1nncn1C1CCCCC1 (stereo not given),75.4
2,CCC(C)N(Cc1sccc1C)C(=O)c1ccc(S(C)(=O)=O)cc1 (stereo not given),20.3
3,CN(C)C(=O)[C@H]1C[C@H]2CN(S(=O)(=O)c3ccccc3)C[C@@H]1O2,33.4
4,CN1CCC(Oc2ccc(NC(=O)c3ccccc3Br)cc2)CC1,51.8
5,Cc1cnn(C2CCCN(C(=O)CCc3cscn3)C2)c1 (stereo not given),33.7
6,Cc1noc(C)c1CC(=O)NCc1ccnc(OCC(F)(F)F)c1,-9.535
7,Cc1occc1C(=O)N1CCC2(CCCN(Cc3cccs3)C2)C1 (stereo not given),-60.9
8,COCCNCc1cc2ccc(C)c(C)c2[nH]c1=O,1.475
9,CCN1Cc2c(C(=O)NCC3CC3)ncn2-c2ccccc2S1(=O)=O,0.139
10,CC(C)N1CCN(C(=O)c2ccccc2NCc2cccnc2)CC1,-9.31
11,CN(Cc1ccco1)[C@@H]1CN(Cc2ccco2)[C@@H]2CCCO[C@H]12,15.4
12,C[C@@H](NC(=O)c1ccc(Cl)cc1)c1onc(-c2cccnc2)c1C(=O)O,-4.82
13,COc1ccc(CNC(C)c2cccc(Br)c2)c(OC)c1OC (stereo not given),70.5
14,CCn1cc(CN2CCN(CC(O)c3ccc(C)cc3C)CC2)cn1 (stereo not given),5.11
15,Cc1nc(N2CCCC2)nc2c1CN(C(=O)N(C)C)CC2,37.1
16,COc1c(C2CCCN2C(=O)c2cccc(C)n2)c(C)nn1C (stereo not given),1.78
17,O=C(CO)N1C[C@H]2CN(Cc3cccc(F)c3)C(=O)[C@H]2C1,40.4
18,Cn1ccnc1C1CCN(S(=O)(=O)c2ccc3c(c2)OCCO3)CC1,35.1
19,Cc1oc(-c2cccc(F)c2F)nc1CN(CCO)C(C)C,13.6
20,O=C1CCC2(CCOC2)CN1Cc1nc2ccc(Cl)cc2[nH]1 (stereo not given),27.9
21,CNC(=O)[C@@H]1COC[C@H]2CN(C(=O)c3ccc(C)c(F)c3)C[C@H]21,31.9
22,COc1cccc(OCCNS(C)(=O)=O)c1,-0.614

row,SMILES,INHIBITION [%]
1,COc1ccc([C@@H]2CN(C(=O)c3cscn3)C[C@H]2C(=O)O)cc1,-9.32
2,CCOC(=O)CCn1cnc2onc(-c3cc(OC)ccc3Cl)c2c1=O,-8.07
3,COC(=O)CCCC(=O)N1CCC(CO)(CCc2ccccc2)CC1,30.7
4,CCOCCCNc1ncc(-c2onc(C)c2C)c(-c2ccco2)n1,27.465
5,O=C(c1cn(-c2ccccc2)nn1)N1CCCC(n2cccn2)C1 (stereo not given),-67.3
6,CN(C)CC1CSCCCN1C(=O)c1ccc(-n2cccc2)cc1 (stereo not given),35.8
7,CN(C)CC1CN(Cc2ccc(-n3cccn3)cc2)CCO1 (stereo not given),15.3
8,CCC(=O)N1CCc2onc(CNS(C)(=O)=O)c2C1,69.3
9,O=C(CC1CCCCC1)NC1CCCCNC1=O (stereo not given),-65.3
10,Cc1ccc(S(=O)(=O)N2CCCC3(CCCN3S(C)(=O)=O)C2)cc1F (stereo not given),-21.1
11,COc1ccnc(N2CCN(C(=O)c3ccn(C)c(=O)c3)CC2)n1,-21.8
12,CCC(C)S(=O)(=O)N1CCc2nc(C3CCNCC3)ncc2C1 (stereo not given),57.5
13,Cc1ccn(CCC(=O)NCc2ccc(C)o2)n1,27.5
14,O=C(CCc1c(F)cccc1F)NS(=O)(=O)c1ccc2c(c1)OCCO2,0.914
15,O=C(O)CCn1ccc2cc(Br)ccc21,24.7
16,O=C(CSC1=NS(=O)(=O)c2cc(Cl)ccc2N1)c1ccccc1,11.8
17,CC(C)(C)OC(=O)NCCNC(=O)c1ccc(-c2ccco2)[nH]c1=O,7.12
18,Cn1cnc2c(N3CCCC3)nc(C3CCNCC3)cc21,32.7
19,OC(CN1CCN(Cc2nc(C3CC3)no2)CC1)c1ccccc1 (stereo not given),-45.9
20,CC(C)NC(=O)[C@@H]1C[C@H]2OCC[C@H]2N(Cc2ccc3ccccc3n2)C1,19.4
21,O=c1c(NCc2ccco2)c(NCC(O)CN2CCOCC2)c1=O (stereo not given),48.9
22,O=C(Nc1cnn(CCN2CCOCC2)c1)c1ccccc1Cl,-13.4

row,SMILES,INHIBITION [%]
1,O=S(=O)(N1CCC(n2cccc2)CC1)N1CCCC1c1ccco1 (stereo not given),66.1
2,CC(C)(O)CCc1cccc(C(=O)NCCC2=CSC3=NCCCN23)c1,31.2
3,Cc1cc(C)n(CC2CCCN2C(=O)c2ccc3c(c2)OCO3)n1 (stereo not given),52.1
4,CCCS(=O)(=O)N1C[C@@H]2CN(Cc3ccco3)CCO[C@@H]2C1,-32.6
5,c1cncc(-n2cnnc2CC2CCNCC2)c1,8.08
6,Cc1ccccc1CCC1CCCN(Cc2nnc(-c3ccco3)o2)C1 (stereo not given),35.6
7,O=S(=O)(CCCNC1CCc2ncnn2C1)c1ccccc1 (stereo not given),31.3
8,CO[C@H]1CN(S(=O)(=O)c2ccc(F)cc2)C[C@@]12CCCO2,-23.4
9,c1cncc(CNc2ccc3nc(C4CCNCC4)nn3c2)c1,29.4
10,Cc1ccc(-n2cc(C(=O)N3CCn4c(C)nnc4C3)nn2)cc1,15.9
11,CC(C)c1nn(C)c(N(C)C)c1CNCc1ccc2c(c1)OCCO2,19.6
12,CC(C)Oc1ccc(C(=O)N2CCC(Nc3cccnn3)CC2)cn1,-73.2
13,c1cnn(Cc2cn3c(n2)CN(Cc2nccs2)CC3)c1,16.6
14,Cc1cc(NC(=O)COC(=O)c2ccc(F)cc2Br)n(C)n1,34.1
15,O=C(c1ccncc1)N1CCc2c(COCC3CC3)cncc2C1,-1.55
16,Cc1cc(-c2cnc(N3CCOCC3)nc2-c2cccnc2C)on1,-2.11
17,O=C(O)c1ccnc2c(Br)cccc12,9.32
18,CC1(C)[C@H](Cc2cc(CO)on2)C[C@@H]1N(CC1CC1)CC1CC1,27.2
19,COc1ccc(-c2n[nH]c(C)c2CC(=O)NCC2CCCO2)cc1 (stereo not given),39.7
20,CN(C)S(=O)(=O)N1CC[C@]2(C[C@H](OCc3ccccn3)CO2)C1,57.1
21,C1CC(NCC2CC2)CN(Cc2noc(C3CC3)n2)C1 (stereo not given),19.5
22,Cc1nc(-c2ccsc2)ccc1C(=O)NCC(C)N1CCOCC1 (stereo not given),-24.275

row,SMILES,INHIBITION [%]
1,Cc1cccc(CN2CCc3[nH]nc(C(=O)N(C)C)c3C2)n1,-45.5
2,CSCC(=O)N1CCc2c(cnc(C)c2-c2noc(-c3cscn3)n2)C1,16.7
3,NC(=O)CC1CCCN(c2cncc(SCc3ccccc3)n2)C1 (stereo not given),-13.7
4,Cc1cn2c(n1)CCC(NS(=O)(=O)c1sc(C)nc1C)C2 (stereo not given),21.5
5,Cn1cnc(S(=O)(=O)NCC(C)(O)c2ccc3c(c2)OCO3)c1 (stereo not given),52.5
6,O=C(c1nn[nH]c1Nc1ccc(Cl)cc1)N1CCCCCC1,72
7,CCOC(=O)C1CC2(CCCCC2)N2CCC(=O)N12 (stereo not given),54
8,O=c1c(Cc2ccccc2)c(O)ccn1Cc1ccco1,34
9,c1ccc2oc(CCCN3CCCC(Cn4cncn4)C3)nc2c1 (stereo not given),45.7
10,CN(C)CCNc1ncccc1CNC(=O)Nc1cc(F)cc(F)c1,55.6
11,CCN1CCN(c2ncc(-c3cc(C)no3)c(-c3ccc(C)s3)n2)CC1,57.4
12,CC(C)Oc1ccccc1OCCN1C(=O)CCNC1=O,50.5
13,CCc1nc(C2CCCN2CC(=O)Nc2cc(C)on2)no1 (stereo not given),22.3
14,CC(=O)NCC(=O)N1CCN(CC2CC2)c2ncccc2C1,27.9
15,N[C@@H]1c2ccccc2C2(CCN(c3cccc(C(F)(F)F)n3)CC2)[C@H]1O,88
16,COCCCN(CCOC)Cc1nc2c(cnn2C)c(=O)[nH]1,25.1
17,COC(=O)[C@H](C)NC(=O)c1cc(-c2cccc(Cl)c2)no1,3.16
18,CCOCCC(=O)N1CCCC(c2cc(C(F)(F)F)[nH]n2)C1 (stereo not given),7.97
19,CCC[C@H]1CN(S(=O)(=O)c2cc(C)ccc2C)C[C@@H]1N,57.2
20,O=C(NC[C@]12COC[C@H]1CN(CC1CCOCC1)C2)c1ccccc1,30.3
21,Cc1ccc(S(=O)(=O)c2ncccc2CN2CCCC2)cc1,42.4
22,Cc1cc(O)nc(C2CCCN(Cc3ccncc3)C2)n1 (stereo not given),27.3

row,SMILES,INHIBITION [%]
1,Cc1nc(CN(C)c2cc(N3CCCC3CO)ncn2)cs1 (stereo not given),22.1
2,CCc1nnc2n1CCN(Cc1ncc(-c3ccccc3)o1)C2,9.665
3,CNC(=O)CN1CCCC12CCN(Cc1c[nH]cn1)CC2,19.5
4,Cc1cc(NCCOCCS(C)(=O)=O)nc2ccccc12,46.6
5,CC(C)(C)c1nnc2n1C(C(=O)N1CCN(c3ncccn3)CC1)CC2 (stereo not given),14.3
6,CCc1nc(Cn2ccnc2-c2nccn2C)no1,45.2
7,CC(C)NC(=O)N1CCCC(Cn2cc(-c3ccc(F)cc3)nn2)C1 (stereo not given),38.5
8,N#CCSCC(=O)NCC1CCCCC1,18.6
9,CN1CCC2(CCN(c3ncc(F)cn3)CC2)C1=O,30.5
10,COc1ccc2cc(C3CN(C(=O)COC(C)C)CCO3)ccc2c1 (stereo not given),69.15
11,Cc1cnn(CCNCC(=O)NCc2ccccc2)c1,18.4
12,Cc1ccn(-c2ccnc(N3CCC(N4CCCCC4)CC3)n2)n1,-13
13,O=C1COC2(COCCN(c3ccccn3)C2)CN1c1cccc(F)c1 (stereo not given),31.2
14,CN1CCN(C2CCN(CCOc3ccc(Cl)cc3)CC2)C1=O,36.1
15,COc1ccc(CN2C[C@H]3CCC[C@@H](CN(C)C4CC4)[C@H]3C2)cn1,-15.3
16,Cc1cc(CCC(=O)O)nc(C2CCCN2c2ccnc(C)n2)n1 (stereo not given),50.8
17,Cc1cc(C)n(C2CN(c3nc(N)nc4c3CCCC4)C2)n1,34.1
18,CNC(=O)[C@@H](c1ccccc1F)N1CCC[C@H]1C(=O)NC1CCOCC1,-27.5
19,CN1CCC2(CC1)C(=O)N(c1cccnc1)c1ccc(F)cc12,-45.8
20,C1Cc2nc(CCNc3nc(C4CC4)nc4c3CCNCC4)sc2C1,64.8
21,O=C(NCCN1CCCS1(=O)=O)c1scnc1Cl,40.2
22,COc1ccc2[nH]cc(C(=O)CNc3nc(C)cs3)c2c1,-29.5
